In publication PMC7862700, “An all-to-all approach to the identification of sequence-specific readers for epigenetic DNA modifications on cytosine” one finds binding signal data, which are given here for one sequence.

Assay in all cases: DAPPL (digital affinity profiling via proximity ligation, sequencing); 10 mM Tris-HCl pH 7.5, 50 mM NaCl, 1 mM DTT, 4% glycerol, room temperature, 30 min; GST-TFs on glutathione beads, 16-mer random dsDNA library, 0.1% formaldehyde crosslink after washing; high values mean tight binding
One assay has as its target T1, FLI1 (Homo sapiens, UniProt Q01543 1-452).
T1 sequence: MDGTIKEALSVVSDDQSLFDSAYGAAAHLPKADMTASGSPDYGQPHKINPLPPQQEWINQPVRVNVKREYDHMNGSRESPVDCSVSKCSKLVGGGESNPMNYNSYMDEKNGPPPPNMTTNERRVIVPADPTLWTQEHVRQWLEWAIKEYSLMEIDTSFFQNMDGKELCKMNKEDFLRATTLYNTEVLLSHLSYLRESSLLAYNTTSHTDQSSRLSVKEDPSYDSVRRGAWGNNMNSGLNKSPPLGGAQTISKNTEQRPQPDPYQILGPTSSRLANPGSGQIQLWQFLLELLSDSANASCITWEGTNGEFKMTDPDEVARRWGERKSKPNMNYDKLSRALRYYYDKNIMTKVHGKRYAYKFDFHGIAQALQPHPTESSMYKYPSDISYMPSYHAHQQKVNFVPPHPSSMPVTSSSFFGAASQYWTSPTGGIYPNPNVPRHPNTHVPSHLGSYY
As to conditions: protein: recombinant; tags: N-terminal GST; dsDNA, one strand shown. A digest of the protocol: (§1)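 The binding signal reported is, for every hexamer, its read frequency for a factor over its read frequency for the tag-only sample. Reads came from pools of yeast-expressed, GST-fused human transcription factors on glutathione beads, barcoded with DNA and mixed with that sample, which were incubated with 200 nmole of a random double-stranded 16-mer DNA library in Tris/NaCl/DTT/glycerol buffer at room temperature for 30 min. After washing, the pools were crosslinked with 0.1% formaldehyde, proximity-ligated with BsaI/T4 ligase for 1 h at 37 °C, PCR-amplified and sequenced on an Illumina NextSeq500.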

Another assay deals with T2, ELK1 (Homo sapiens, UniProt P19419 1-428).
T2 sequence: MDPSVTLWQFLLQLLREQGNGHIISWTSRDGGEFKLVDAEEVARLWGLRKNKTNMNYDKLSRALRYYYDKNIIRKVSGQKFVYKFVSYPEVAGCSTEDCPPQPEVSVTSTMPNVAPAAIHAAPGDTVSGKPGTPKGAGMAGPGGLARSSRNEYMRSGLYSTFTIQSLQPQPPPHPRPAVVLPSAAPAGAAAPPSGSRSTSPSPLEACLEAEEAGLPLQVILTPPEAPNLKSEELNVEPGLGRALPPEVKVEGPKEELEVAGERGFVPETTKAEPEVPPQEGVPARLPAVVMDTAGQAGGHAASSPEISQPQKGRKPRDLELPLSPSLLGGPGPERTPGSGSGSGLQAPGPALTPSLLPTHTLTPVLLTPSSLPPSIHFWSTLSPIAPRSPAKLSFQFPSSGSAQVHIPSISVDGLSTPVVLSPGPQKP
As to conditions: protein: recombinant; tags: N-terminal GST; dsDNA, one strand shown. A digest of the protocol:
as §1

Another assay deals with T3, GABPA (Homo sapiens, UniProt Q06546 1-454).
T3 sequence: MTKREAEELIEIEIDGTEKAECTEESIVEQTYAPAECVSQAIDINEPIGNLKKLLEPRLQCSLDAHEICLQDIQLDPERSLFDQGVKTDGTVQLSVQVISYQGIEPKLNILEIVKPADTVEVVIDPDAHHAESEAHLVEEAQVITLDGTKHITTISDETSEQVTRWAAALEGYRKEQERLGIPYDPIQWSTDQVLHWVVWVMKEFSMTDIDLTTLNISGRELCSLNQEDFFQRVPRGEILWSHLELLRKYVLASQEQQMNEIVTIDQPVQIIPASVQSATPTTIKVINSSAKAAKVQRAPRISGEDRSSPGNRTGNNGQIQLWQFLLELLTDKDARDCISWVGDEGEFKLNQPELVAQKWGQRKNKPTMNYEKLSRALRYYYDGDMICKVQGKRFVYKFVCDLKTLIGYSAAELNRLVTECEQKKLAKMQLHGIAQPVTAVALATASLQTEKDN
Particulars: protein: recombinant; tags: N-terminal GST; dsDNA, one strand shown. A digest of the protocol: as §1

Another assay concerns the target T4, ERG (Homo sapiens, UniProt P11308 1-479).
T4 sequence: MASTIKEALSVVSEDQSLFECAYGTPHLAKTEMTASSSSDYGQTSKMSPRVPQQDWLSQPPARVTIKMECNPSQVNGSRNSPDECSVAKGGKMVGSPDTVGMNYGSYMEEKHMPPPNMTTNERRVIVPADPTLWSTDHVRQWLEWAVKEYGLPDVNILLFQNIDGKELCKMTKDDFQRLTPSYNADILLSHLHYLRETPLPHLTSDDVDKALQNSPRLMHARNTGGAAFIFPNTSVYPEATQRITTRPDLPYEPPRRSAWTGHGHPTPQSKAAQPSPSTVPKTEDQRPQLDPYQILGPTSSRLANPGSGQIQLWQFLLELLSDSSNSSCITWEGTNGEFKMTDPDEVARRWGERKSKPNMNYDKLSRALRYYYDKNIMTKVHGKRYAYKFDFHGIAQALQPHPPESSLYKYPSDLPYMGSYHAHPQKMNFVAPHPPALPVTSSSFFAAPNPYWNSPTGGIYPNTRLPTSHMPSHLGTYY
As to conditions: protein: recombinant; tags: N-terminal GST; dsDNA, one strand shown. A digest of the protocol: as §1

In the next assay the target is ELF1 (Homo sapiens, UniProt P32519 1-619). As to conditions: protein: recombinant; tags: N-terminal GST; dsDNA, one strand shown. A digest of the protocol: as §1
For a further assay, the target named is T5, EHF (Homo sapiens, UniProt Q9NZC4 1-300).
T5 sequence: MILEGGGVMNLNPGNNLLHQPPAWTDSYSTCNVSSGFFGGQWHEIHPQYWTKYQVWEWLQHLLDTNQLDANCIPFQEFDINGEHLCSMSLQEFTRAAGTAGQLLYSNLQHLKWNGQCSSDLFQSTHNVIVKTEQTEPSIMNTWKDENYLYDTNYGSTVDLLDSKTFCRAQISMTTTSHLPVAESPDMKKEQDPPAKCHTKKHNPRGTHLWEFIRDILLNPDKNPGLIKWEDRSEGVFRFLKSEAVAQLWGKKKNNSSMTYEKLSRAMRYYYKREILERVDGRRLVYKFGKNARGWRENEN
Particulars: protein: recombinant; tags: N-terminal GST; dsDNA, one strand shown. A digest of the protocol: as §1

Another assay deals with SPI1 (Homo sapiens, UniProt P17947 1-270). As to conditions: protein: recombinant; tags: N-terminal GST; dsDNA, one strand shown. An outline of the steps: as §1
The next assay addresses SPIB (Homo sapiens, UniProt Q01892 1-262). As to conditions: protein: recombinant; tags: N-terminal GST; dsDNA, one strand shown. A digest of the protocol: as §1
Another assay concerns the target T6, ELK3 (Homo sapiens, UniProt P41970 1-407).
T6 sequence: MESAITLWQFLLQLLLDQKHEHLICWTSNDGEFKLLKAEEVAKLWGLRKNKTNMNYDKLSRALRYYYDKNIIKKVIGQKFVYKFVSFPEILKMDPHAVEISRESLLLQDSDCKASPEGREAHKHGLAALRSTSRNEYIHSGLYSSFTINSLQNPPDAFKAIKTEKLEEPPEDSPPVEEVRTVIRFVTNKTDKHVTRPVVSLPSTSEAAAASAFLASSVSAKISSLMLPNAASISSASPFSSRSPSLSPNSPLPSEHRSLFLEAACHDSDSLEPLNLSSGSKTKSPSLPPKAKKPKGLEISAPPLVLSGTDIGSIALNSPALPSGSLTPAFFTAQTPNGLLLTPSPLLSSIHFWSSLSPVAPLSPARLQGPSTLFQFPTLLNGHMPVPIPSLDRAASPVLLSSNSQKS
As to conditions: protein: recombinant; tags: N-terminal GST; dsDNA, one strand shown. An outline of the steps:
as §1

For another assay, the target named is T7, FEV (Homo sapiens, UniProt Q99581 1-238).
T7 sequence: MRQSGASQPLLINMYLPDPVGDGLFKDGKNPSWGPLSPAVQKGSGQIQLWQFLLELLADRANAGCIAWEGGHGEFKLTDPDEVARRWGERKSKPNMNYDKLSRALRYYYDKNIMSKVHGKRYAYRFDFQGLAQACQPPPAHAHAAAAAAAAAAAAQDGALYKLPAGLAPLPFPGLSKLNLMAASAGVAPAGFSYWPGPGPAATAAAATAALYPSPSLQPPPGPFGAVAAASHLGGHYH
Particulars: protein: recombinant; tags: N-terminal GST; dsDNA, one strand shown. A digest of the protocol:
as §1

The next assay deals with ETV5 (Homo sapiens, UniProt P41161 1-510). Particulars: protein: recombinant; tags: N-terminal GST; dsDNA, one strand shown. A digest of the protocol: as §1
The next assay addresses HSF1 (Homo sapiens, UniProt Q00613 1-529). Particulars: protein: recombinant; tags: N-terminal GST; chain copies: 3; dsDNA, one strand shown. A digest of the protocol: as §1
For the next assay, the target named is T8, SPIC (Homo sapiens, UniProt Q8N5J4 1-248).
T8 sequence: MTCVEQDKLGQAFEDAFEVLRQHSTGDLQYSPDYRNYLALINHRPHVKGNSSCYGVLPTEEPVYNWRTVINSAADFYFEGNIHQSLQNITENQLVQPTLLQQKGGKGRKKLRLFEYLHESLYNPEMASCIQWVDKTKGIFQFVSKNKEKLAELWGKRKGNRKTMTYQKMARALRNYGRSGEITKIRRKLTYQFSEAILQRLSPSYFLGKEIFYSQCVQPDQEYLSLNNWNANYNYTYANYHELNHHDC
As to conditions: protein: recombinant; tags: N-terminal GST; dsDNA, one strand shown. An outline of the steps:
as §1

In a further assay the target is ELF4 (Homo sapiens, UniProt Q99607 1-663). Particulars: protein: recombinant; tags: N-terminal GST; dsDNA, one strand shown. A digest of the protocol: as §1
The target of the next assay is T9, ELK4 (Homo sapiens, UniProt P28324-2 1-405).
T9 sequence: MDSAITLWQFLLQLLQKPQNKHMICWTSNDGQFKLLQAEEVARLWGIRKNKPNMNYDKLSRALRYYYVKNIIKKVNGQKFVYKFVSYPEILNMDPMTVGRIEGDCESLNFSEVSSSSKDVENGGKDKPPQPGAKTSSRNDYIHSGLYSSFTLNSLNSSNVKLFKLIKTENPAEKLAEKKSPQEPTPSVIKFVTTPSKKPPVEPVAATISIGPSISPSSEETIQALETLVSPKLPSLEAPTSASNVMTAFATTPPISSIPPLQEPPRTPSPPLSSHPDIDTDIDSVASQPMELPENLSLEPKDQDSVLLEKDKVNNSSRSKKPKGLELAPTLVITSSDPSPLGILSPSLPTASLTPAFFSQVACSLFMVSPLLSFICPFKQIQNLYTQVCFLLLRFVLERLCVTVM
Particulars: protein: recombinant; tags: N-terminal GST; dsDNA, one strand shown. An outline of the steps:
as §1

The target in another assay is T10, ETV2 (Homo sapiens, UniProt O00321 1-342).
T10 sequence: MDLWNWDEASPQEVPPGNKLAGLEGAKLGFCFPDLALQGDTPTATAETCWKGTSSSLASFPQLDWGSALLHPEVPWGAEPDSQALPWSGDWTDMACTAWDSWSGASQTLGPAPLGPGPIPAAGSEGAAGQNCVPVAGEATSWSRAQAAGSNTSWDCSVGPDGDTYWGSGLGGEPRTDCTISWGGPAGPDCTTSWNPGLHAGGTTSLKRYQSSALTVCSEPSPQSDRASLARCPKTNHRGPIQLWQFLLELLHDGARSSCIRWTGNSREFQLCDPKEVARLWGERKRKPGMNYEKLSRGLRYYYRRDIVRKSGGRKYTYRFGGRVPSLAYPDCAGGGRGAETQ
Particulars: protein: recombinant; tags: N-terminal GST; dsDNA, one strand shown. A digest of the protocol:
as §1

A further assay has as its target T11, ELF3 (Homo sapiens, UniProt P78545 1-371).
T11 sequence: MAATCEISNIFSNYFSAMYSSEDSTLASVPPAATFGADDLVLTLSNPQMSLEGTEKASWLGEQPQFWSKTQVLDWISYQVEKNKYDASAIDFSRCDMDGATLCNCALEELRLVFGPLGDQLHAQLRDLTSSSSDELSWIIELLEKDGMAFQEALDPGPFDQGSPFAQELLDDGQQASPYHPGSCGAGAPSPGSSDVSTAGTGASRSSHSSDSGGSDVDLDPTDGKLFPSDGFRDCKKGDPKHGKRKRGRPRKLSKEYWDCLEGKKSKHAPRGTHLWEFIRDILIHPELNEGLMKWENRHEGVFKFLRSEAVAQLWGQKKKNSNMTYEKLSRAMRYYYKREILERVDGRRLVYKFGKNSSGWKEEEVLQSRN
Particulars: protein: recombinant; tags: N-terminal GST; dsDNA, one strand shown. A digest of the protocol: as §1

For the next assay, the target named is CRX (Homo sapiens, UniProt O43186 1-299). Particulars: protein: recombinant; tags: N-terminal GST; dsDNA, one strand shown. A digest of the protocol:
as §1

The next assay has as its target ETV1 (Homo sapiens, UniProt P50549 1-477). As to conditions: protein: recombinant; tags: N-terminal GST; dsDNA, one strand shown. A digest of the protocol:
as §1

Chain of SPIB (Q01892 whole entry): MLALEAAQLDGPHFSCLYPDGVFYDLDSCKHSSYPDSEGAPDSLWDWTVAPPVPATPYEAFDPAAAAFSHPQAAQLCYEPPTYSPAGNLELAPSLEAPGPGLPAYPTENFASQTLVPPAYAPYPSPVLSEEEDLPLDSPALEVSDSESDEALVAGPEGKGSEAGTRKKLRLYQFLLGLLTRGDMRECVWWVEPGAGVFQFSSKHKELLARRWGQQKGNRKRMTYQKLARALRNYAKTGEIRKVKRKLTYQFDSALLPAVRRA
Chain of ETV1 (P50549 whole entry): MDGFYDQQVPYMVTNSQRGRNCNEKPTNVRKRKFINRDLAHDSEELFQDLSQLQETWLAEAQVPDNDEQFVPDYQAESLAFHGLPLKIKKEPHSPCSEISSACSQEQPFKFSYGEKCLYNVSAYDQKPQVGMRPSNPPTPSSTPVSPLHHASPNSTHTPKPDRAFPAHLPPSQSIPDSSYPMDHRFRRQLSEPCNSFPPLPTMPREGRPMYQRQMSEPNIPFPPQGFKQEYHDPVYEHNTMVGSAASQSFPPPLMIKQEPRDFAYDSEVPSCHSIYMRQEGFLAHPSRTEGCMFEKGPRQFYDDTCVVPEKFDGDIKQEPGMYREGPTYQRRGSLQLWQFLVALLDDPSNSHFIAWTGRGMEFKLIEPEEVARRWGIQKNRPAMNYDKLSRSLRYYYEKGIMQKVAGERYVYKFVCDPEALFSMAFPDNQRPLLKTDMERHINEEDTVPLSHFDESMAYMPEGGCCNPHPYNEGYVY
Chain of ELF4 (Q99607 whole entry): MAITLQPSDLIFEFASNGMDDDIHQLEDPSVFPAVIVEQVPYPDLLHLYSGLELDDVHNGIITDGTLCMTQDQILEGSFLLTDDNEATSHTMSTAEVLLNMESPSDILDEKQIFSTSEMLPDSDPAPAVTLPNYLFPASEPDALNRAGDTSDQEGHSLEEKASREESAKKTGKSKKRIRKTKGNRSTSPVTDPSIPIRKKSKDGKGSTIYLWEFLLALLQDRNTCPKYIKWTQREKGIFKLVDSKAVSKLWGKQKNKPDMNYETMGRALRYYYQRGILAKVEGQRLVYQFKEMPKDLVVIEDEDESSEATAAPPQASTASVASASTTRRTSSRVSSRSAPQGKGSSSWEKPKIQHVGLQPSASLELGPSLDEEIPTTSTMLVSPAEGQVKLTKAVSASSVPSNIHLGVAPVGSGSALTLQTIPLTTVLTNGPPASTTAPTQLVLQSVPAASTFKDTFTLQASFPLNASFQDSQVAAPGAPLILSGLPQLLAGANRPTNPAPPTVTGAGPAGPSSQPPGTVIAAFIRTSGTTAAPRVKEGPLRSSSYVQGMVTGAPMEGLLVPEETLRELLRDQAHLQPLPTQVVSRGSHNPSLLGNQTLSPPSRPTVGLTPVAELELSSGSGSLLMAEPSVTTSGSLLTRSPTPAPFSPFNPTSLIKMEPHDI
Chain of HSF1 (Q00613 whole entry): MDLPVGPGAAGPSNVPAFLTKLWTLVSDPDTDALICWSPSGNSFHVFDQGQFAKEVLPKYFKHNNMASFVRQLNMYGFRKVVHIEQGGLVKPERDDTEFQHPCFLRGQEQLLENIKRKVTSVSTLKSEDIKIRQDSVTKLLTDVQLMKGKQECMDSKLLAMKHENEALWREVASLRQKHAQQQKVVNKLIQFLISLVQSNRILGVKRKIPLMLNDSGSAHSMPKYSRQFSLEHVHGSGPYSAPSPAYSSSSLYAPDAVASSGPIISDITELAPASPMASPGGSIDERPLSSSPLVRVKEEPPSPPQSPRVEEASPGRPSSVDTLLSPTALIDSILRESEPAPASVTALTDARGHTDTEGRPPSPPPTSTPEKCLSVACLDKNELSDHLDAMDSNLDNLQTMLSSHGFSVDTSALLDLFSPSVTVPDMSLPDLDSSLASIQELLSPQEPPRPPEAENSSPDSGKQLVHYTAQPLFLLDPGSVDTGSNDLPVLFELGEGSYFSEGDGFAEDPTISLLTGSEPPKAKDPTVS
Chain of ETV5 (P41161 whole entry): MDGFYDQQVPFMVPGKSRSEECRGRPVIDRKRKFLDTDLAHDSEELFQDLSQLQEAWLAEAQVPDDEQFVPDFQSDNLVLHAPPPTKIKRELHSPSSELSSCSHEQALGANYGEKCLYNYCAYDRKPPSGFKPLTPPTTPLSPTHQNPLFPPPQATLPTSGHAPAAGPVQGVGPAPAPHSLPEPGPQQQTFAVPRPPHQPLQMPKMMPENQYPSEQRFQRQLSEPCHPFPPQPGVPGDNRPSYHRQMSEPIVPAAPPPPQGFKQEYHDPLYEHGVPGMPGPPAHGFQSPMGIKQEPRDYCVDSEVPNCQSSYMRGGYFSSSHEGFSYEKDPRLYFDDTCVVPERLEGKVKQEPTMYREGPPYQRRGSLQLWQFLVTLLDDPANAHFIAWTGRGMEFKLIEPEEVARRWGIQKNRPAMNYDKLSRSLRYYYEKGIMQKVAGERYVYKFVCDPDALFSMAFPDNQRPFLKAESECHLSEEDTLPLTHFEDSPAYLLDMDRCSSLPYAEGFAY
Chain of ELF1 (P32519 whole entry): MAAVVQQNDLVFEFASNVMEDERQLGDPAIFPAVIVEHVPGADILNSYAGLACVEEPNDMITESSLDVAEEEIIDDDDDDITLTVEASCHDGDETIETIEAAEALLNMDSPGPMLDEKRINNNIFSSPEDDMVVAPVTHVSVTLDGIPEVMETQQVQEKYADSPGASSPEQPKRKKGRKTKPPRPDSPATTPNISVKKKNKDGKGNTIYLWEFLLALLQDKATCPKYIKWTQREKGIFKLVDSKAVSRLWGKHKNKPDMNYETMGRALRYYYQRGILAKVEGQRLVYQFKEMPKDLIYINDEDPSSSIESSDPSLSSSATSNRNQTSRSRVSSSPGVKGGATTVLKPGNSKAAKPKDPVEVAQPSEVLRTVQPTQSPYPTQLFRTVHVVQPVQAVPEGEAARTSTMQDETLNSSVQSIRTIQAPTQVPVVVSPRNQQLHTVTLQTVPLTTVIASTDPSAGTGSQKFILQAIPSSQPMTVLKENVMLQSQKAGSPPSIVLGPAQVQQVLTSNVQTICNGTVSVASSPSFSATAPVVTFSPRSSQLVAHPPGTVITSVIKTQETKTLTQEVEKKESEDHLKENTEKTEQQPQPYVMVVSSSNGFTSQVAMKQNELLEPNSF
Chain of CRX (O43186 whole entry): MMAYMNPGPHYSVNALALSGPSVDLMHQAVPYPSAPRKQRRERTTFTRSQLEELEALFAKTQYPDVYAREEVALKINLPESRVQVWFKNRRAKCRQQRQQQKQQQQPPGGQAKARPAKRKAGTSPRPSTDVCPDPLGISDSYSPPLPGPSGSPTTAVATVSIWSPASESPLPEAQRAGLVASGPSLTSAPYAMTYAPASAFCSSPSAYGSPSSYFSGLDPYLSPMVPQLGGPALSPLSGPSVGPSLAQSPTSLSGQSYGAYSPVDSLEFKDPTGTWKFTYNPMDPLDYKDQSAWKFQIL

On to ATCCCA, for which the binding signal with FLI1 was 1.07 fold enrichment (6-mer frequency, TF over GST control); with ELK1, 1.14 fold enrichment (6-mer frequency, TF over GST control); in the assay with GABPA, 1.15 fold enrichment (6-mer frequency, TF over GST control); with ERG it was 1.2 fold enrichment (6-mer frequency, TF over GST control); with ELF1, 1.22 fold enrichment (6-mer frequency, TF over GST control); in the assay with EHF, 1.15 fold enrichment (6-mer frequency, TF over GST control). For the same sequence, the binding signal was 1.03 fold enrichment (6-mer frequency, TF over GST control) with SPI1; 1.05 fold enrichment (6-mer frequency, TF over GST control) with SPIB; 1.2 fold enrichment (6-mer frequency, TF over GST control) with ELK3; 1.14 fold enrichment (6-mer frequency, TF over GST control) in the assay with FEV; 1.11 fold enrichment (6-mer frequency, TF over GST control) with ETV5; 1.34 fold enrichment (6-mer frequency, TF over GST control) with HSF1. Further, the binding signal was 1.07 fold enrichment (6-mer frequency, TF over GST control) with SPIC; 1.1 fold enrichment (6-mer frequency, TF over GST control) in the assay with ELF4; 1.13 fold enrichment (6-mer frequency, TF over GST control) with ELK4; 1.14 fold enrichment (6-mer frequency, TF over GST control) with ETV2; 1.23 fold enrichment (6-mer frequency, TF over GST control) in the assay with ELF3; 1.69 fold enrichment (6-mer frequency, TF over GST control) with CRX. The binding signal with ETV1 was 1.09 fold enrichment (6-mer frequency, TF over GST control).
